Data from article PMC4336329 (PLoS ONE, 2015).
Among all 310,000 compounds or so, about 14,000 (4.5%) showed an effect of 50% or more. Effects have a minus sign here. The entries come from a sample that favours strong results as a whole.

Target: human ether-à-go-go-related gene (hERG) potassium channel (human, UniProt Q12809)
Experiment: primary screen, population patch clamp on CHO cells stably expressing hERG; higher = less effect of the substance
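Note: peak tail current of the secondary pulse compared with the same well before compound.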

Chain of human ether-à-go-go-related gene (hERG) potassium channel (Q12809 whole entry, looked up): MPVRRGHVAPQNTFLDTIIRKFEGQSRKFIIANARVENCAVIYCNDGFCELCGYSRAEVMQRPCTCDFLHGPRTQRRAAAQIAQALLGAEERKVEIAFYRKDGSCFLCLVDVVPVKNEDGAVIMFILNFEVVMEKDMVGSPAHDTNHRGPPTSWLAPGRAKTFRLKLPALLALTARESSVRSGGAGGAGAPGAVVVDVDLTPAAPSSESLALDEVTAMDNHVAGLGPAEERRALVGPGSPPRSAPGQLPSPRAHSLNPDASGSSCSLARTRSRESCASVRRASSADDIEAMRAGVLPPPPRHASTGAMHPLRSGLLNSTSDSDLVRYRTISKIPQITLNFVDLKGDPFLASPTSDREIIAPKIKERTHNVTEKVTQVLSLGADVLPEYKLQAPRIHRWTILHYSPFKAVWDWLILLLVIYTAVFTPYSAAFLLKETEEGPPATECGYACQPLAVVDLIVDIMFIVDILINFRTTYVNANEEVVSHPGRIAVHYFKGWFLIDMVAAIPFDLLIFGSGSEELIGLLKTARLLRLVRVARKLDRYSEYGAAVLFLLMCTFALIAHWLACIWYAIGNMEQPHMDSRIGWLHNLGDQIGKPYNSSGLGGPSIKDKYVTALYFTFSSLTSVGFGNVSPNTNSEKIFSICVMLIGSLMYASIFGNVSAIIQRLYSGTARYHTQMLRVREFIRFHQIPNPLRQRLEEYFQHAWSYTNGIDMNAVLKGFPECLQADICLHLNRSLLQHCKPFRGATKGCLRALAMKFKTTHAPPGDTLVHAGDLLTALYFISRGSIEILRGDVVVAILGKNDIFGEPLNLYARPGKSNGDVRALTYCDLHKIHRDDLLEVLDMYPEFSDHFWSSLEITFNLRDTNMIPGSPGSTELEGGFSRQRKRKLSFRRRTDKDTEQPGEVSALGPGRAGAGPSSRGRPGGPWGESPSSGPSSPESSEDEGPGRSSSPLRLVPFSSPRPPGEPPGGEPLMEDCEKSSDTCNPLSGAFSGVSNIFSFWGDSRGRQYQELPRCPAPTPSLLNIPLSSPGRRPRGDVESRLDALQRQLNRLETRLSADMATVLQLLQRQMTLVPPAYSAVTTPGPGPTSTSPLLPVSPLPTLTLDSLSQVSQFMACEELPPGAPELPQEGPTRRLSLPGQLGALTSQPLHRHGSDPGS

Structure (SMILES) | hERG current change (%, negative = inhibition) at 10uM
CS(=O)(=O)N1CCN(c2ccccc2NC(=O)c2cc3ccccc3o2)CC1 | 7.78%
Cc1ccc(-c2c[n+](CC(=O)Nc3ccccc3C)c3n2CCC3)cc1.[Cl-] | -5.42%
CCN(CC)S(=O)(=O)c1ccc(Cl)c(NC(=O)COC(=O)c2ccc(O)cc2)c1 | -21.4%
O=C(/C=C/c1ccccc1)N(Cc1cccs1)C1CCS(=O)(=O)C1 (stereo not drawn) | -30.3%
CCOC(=O)c1c(C)n(CC(O)CN(C)C)c2cc(Br)c(OC)cc12.Cl (stereo not drawn) | -51.5%
O=C(NC(=S)Nc1ccccc1N1CCOCC1)c1cccc([N+](=O)[O-])c1 | 17.6%
O=C(C(NS(=O)(=O)c1cccc2nsnc12)c1ccccc1)N1CCN(c2ccccn2)CC1 (stereo not drawn) | -64.8%
CCOc1ccccc1N1CCN(CC(=O)Nc2ccccc2C(=O)NC2CC2)CC1 | -70.2%
Cc1ccc(C)c(N2CCN(C(=O)CCS(=O)(=O)c3cccc4nonc34)CC2)c1 | -25.4%
CC(=O)c1ccc(OCC(O)CN2CCN(S(=O)(=O)c3cccc(Br)c3)CC2)cc1 (stereo not drawn) | 22.8%
COC(=O)c1ccc(C23CC4(C2)[C@H](CN(C)[C@@H]4c2ccccc2)C3c2ccc(Cl)nc2)cc1 (stereo partly drawn) | -28%
COc1ccc(C2/C(=C(/O)c3ccc(Br)cc3)C(=O)C(=O)N2C)cc1 (stereo not drawn) | -12.7%
CCCCCCN1C=C/C(=C\C=C(C#N)C#N)c2ccccc21 | -37.4%
COc1ccc(-c2csc3nc(-c4ccccc4)oc(=O)c23)cc1OC | 14.3%
COc1cc(Cl)c(C)cc1NC(=O)CN1CCCCCC1 | -0.067%
O=c1[nH]c(Sc2ccc([N+](=O)[O-])cc2[N+](=O)[O-])nc2ccccc12 | 9.99%
Cc1ccc(C(=O)N/C(=C\c2ccc(C(C)C)cc2)C(=O)NCCCN2CCOCC2)cc1 | -72.3%
COc1ccc(N(C(=O)c2csnn2)C(C(=O)NC2CCCC2)c2ccccc2)cc1 (stereo not drawn) | -9.35%
CC(=O)c1ccc(N(C(=O)CNC(=O)c2ccco2)C(C(=O)NC2CCCC2)c2ccncc2)cc1 (stereo not drawn) | 20.3%
CC1CC(C)CN(C(=O)CSCC(=O)O)C1 (stereo not drawn) | 1.3%
COCCNC(=O)CN1N=C(c2ccc(C)cc2)CCC1=O | -47.9%
CSCCC(NC(=O)c1ccc([N+](=O)[O-])cc1Cl)C(=O)OCC(=O)NCC(F)(F)F (stereo not drawn) | -16.7%
Cn1ccnc1SCC(=O)N(C1CCCCC1)C1CCCCC1 | 3.29%
COc1ccc(Cl)cc1NC(=O)CN(C)C(=O)c1ccc2c(c1)CC(c1ccccc1)OC2=O (stereo not drawn) | -41.8%
Cc1cccc(N2CCc3c2nc2ccccc2c3N)c1.Cl | -61.9%
CCOc1ccc(S(=O)(=O)NCCC(=O)NCc2ccco2)cc1 | -0.369%
O=C1CN(C(=O)c2ccccc2Br)C(c2ccc(F)cc2)c2cc(F)ccc2N1 (stereo not drawn) | -61.6%

Structure (SMILES) | hERG current change (%, negative = inhibition) at 10uM
O=C(Nc1ccccc1)c1cccc(S(=O)(=O)N2CCCCC2)c1 | 0.607%
O=C(Nc1ccncc1)c1cccc(S(=O)(=O)N2CCCC2)c1 | -60.7%
CCOCCNC(=O)c1ccc2c3c(cccc13)CC2 | 3.39%
C1CCN(c2nc(N3CCCCC3)nc(N3CCNCC3)n2)CC1 | -7.81%
COc1ccc(N2CCN(Cc3nnc(-c4ccccc4)o3)CC2)cc1 | -0.362%
O=C(NCCN1CCOCC1)c1ccc2c(c1)N(Cc1ccccc1F)C(=O)c1ccccc1S2 | -27%
CCOc1cc(/C=C/c2nc3ccccc3c(=O)[nH]2)ccc1O | 13.4%
O=C(O)c1ccc(NNC(=S)Nc2cc(C(F)(F)F)ccc2Cl)cc1 | 19.4%
CN(C)CCCNC(=O)/C(=C\C=C\c1ccccc1)NC(=O)c1ccc([N+](=O)[O-])cc1 | -71.2%
COCCN(CC1CCCN(C2Cc3ccccc3C2)C1)C(=O)CCC(C)=O (stereo not drawn) | -6.4%
O=C1N(Cc2cccnc2)C[C@@H]2C[C@@H](c3cccc(Oc4ccccc4)c3)N3CCC[C@@]123 | -59.4%
O=[N+]([O-])c1ccc(/C=N/Nc2nc(N3CCCCC3)nc(N3CCCCC3)n2)o1 | -18.1%
O=S(=O)(c1ccc(Cl)s1)N1CCc2ccccc2C1 | 7.13%
CCn1c(=O)c(C(=O)CN2CC(C)OC(C)C2)c(N)n(Cc2ccccc2)c1=O (stereo not drawn) | -32.6%
C(=C\c1ccccn1)/c1ccccn1 | 24.4%
Cc1ccc(S(=O)(=O)Nc2ccc(-n3cnnn3)cc2)cc1 | -1.93%
CC(=O)Nc1ccc(Nc2c3ccccc3nc3ccccc23)cc1 | -55.7%
CC(NC(=O)C(=O)N1CCCCC1)C(c1cccs1)N1CCN(c2ccccc2F)CC1 (stereo not drawn) | 1.73%
Cc1ccc(C)c(NC(=O)COC(=O)c2cccc3c2C(=O)c2ccccc2C3=O)c1 | -14.2%
CNCC1(c2ccccc2)CCCC1.Cl | 15.1%
O=C(Nc1ccc2[nH]c(=O)[nH]c2c1)C(F)(F)F | 14.9%
CCN(CC)CCCN1C(=O)C(O)=C(C(=O)c2sc(C)nc2C)C1c1ccco1 (stereo not drawn) | -0.605%
Cc1cc(C)cc(C(=O)Nc2ccc(N3CCN(S(C)(=O)=O)CC3)cc2)c1 | 15.7%
Cc1nc(C(=O)NNC(=O)Nc2ccc(Cl)cc2)cs1 | -0.711%
O=C(/C=C\c1ccccc1)NCC(=O)N/N=C/c1ccc(O)cc1O | 9.48%
COc1ccccc1N(CC(=O)N1CCN(c2ccccc2)CC1)S(=O)(=O)c1ccc(C)cc1 | 17.5%
Cc1nc2cc(-c3ccc(Cl)cc3)nn2c(C)c1CCC(=O)NCc1ccco1 | -41.9%
